# For part of these data: Potency and affinity values are given separately.
# Columns and labels:
# Set-up in all cases: scale not given: direction of the effect not stated beside the values
# [1] = target: Protein translocase subunit SecA (Escherichia coli (strain K12)) (UniProt P10408); assay: Assay to Identify E. coli SecA ATPase Inhibitors; type: functional; conditions: 30 µM
# [2] = target: T1, Ubiquitin-activating enzyme e1, putative (Leishmania donovani (strain BPK282A1)) (UniProt E9BSI1); assay: Leishmania donovani Ubiquitin Activating Enzyme (LdE1); type: functional; conditions: 30 µM
# T1 sequence (whole entry): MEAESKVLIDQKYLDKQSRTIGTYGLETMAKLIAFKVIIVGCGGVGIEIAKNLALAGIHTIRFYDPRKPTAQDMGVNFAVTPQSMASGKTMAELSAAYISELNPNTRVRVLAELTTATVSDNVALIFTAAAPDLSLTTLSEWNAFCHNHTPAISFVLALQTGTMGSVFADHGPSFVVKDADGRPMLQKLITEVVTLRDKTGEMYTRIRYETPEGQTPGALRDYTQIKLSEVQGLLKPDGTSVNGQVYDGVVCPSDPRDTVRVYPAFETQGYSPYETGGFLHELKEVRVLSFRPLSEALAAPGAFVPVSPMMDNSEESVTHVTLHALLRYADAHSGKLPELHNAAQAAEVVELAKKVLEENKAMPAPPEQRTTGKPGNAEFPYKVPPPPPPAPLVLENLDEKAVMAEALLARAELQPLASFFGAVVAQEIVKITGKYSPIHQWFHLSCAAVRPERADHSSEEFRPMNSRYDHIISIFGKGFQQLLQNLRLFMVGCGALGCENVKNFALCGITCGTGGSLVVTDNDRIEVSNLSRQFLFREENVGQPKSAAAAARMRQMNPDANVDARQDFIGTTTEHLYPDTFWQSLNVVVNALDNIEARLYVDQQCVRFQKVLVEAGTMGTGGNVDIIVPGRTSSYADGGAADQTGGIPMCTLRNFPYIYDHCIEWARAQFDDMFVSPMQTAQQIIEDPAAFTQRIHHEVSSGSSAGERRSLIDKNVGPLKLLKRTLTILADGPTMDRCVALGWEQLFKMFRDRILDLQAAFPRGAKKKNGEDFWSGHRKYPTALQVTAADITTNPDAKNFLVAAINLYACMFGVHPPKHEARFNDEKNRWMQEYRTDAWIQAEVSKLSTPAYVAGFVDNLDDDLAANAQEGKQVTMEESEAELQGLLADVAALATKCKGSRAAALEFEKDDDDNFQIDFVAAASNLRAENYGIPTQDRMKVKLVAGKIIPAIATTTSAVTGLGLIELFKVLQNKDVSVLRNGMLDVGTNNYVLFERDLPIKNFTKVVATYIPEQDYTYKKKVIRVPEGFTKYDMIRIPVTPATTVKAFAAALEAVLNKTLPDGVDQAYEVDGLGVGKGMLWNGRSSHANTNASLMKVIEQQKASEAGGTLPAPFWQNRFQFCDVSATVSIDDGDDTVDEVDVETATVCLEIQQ
# [3] = target: T2, Aspartate--tRNA(Asp/Asn) ligase (Mycobacterium tuberculosis (strain ATCC 25618 / H37Rv)) (UniProt P9WFW3); assay: Assay for Asp RNA synthetase-1 from Mycobacterium tuberculosis; type: functional; conditions: 30 µM; note: in the data most compounds retested in dose-response had high values
# T2 sequence (whole entry): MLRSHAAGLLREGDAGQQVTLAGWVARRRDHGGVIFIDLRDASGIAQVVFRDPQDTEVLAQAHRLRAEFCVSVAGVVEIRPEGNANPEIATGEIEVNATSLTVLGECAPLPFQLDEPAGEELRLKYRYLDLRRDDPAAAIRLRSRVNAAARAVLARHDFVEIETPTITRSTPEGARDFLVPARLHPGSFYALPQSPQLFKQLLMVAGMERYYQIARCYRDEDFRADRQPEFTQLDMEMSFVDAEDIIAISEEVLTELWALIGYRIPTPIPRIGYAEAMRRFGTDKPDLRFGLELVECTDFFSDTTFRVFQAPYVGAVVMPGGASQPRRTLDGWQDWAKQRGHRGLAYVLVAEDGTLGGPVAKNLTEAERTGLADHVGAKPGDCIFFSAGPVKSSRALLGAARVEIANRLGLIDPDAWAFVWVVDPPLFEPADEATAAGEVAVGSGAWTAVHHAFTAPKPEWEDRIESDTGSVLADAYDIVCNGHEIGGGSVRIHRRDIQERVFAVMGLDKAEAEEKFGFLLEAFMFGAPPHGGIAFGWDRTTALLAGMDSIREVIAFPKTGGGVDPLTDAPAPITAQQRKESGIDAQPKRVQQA
# [4] = target: AMP-activated protein kinase, AMPK (Homo sapiens) (UniProt P54646+O43741+P54619+Q9UGJ0+Q9Y478+Q13131+Q9UGI9); assay: AMP-dependent Kinase enzyme assay. An in vitro enzyme assay that detects ADP turnover that is directly proportional to AMPK activity. This uses naive AMPK that is activated during the assay with MK-8722; type: functional; conditions: 30 µM
# [5] = target: Sialic acid-binding Ig-like lectin 9 (Homo sapiens) (UniProt Q9Y336); assay: Hs-Siglec9 ALPHAscreen SOP 20170721; conditions: 10 µM
# Sialic acid-binding Ig-like lectin 9 (Homo sapiens), sequence (Q9Y336 whole entry): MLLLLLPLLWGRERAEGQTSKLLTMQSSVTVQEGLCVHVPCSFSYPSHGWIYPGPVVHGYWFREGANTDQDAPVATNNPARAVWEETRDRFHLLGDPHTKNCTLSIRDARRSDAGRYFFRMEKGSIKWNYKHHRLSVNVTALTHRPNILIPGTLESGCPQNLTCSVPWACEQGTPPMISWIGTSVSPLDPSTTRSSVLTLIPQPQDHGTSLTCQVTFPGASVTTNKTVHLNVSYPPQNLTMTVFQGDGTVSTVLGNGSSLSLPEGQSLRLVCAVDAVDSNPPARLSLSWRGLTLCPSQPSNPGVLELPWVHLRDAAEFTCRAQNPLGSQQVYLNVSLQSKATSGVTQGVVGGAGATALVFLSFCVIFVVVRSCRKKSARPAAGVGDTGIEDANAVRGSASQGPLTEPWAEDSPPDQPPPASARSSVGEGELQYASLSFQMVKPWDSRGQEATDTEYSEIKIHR
# Trypanosoma cruzi = assay: Trypanosoma cruzi phosphomannomutase and mannose-1-phosphate guanylyltransferase assay; type: functional; conditions: 10 µM
# [6] = target: T3, Arginase-2, mitochondrial (Homo sapiens) (UniProt P78540); assay: in vitro enzyme assay to detect the production of urea directly proportional to the activity of Arginase II; type: functional; conditions: 33.3 µM; note: in the data most compounds retested in dose-response had high values
# T3 sequence (whole entry): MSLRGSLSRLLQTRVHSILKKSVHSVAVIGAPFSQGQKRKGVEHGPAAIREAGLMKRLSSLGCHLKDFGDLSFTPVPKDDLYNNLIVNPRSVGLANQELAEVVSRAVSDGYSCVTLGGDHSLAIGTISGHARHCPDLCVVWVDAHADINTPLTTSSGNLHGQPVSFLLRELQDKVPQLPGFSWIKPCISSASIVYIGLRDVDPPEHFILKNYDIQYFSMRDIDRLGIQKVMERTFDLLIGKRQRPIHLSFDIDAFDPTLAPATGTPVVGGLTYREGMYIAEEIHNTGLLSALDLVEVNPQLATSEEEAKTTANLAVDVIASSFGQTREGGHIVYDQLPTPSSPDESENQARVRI
# [7] = target: T4, Proteasome subunit beta (Trypanosoma cruzi) (UniProt O96673); assay: Trypanosoma cruzi proteasome chymotrypsin-like activity (TcProtChymo) assay.; note: in the data most compounds retested in dose-response had high values; type: functional; conditions: 9.37 µM
# T4 sequence (whole entry): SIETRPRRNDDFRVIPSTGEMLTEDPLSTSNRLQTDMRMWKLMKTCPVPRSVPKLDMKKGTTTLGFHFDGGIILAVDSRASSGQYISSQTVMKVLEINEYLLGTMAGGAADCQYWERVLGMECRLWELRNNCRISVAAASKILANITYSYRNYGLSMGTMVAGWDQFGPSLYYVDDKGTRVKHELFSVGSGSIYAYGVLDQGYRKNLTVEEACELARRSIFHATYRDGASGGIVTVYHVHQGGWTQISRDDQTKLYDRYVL
# Homo sapiens = species: Homo sapiens; assay: To identify inhibition of the IFN signalling (Jak-Stat) pathway via expression of an eGFP reporter gene under the control of an IFN-stimulated response element (ISRE) containing MxA promoter.; type: functional; conditions: 30 µM
# [8] = target: Shiga toxin 2 (Escherichia coli O157:H7) (UniProt P09385+P09386); assay: E. coli 0.157:H7 Shiga Toxin SOP - stx2 screening assay; type: functional; conditions: 30 µM
# [9] = target: T5, Tyrosyl-tRNA synthetase, putative (Trypanosoma cruzi (strain CL Brener)) (UniProt Q4DSP6); assay: Trypanosoma cruzi tyrosyl tRNA synthetase (TcYRS) _High Tyrosine SOP; type: functional; conditions: 30 µM; note: in the data most compounds retested in dose-response had high values
# T5 sequence (whole entry): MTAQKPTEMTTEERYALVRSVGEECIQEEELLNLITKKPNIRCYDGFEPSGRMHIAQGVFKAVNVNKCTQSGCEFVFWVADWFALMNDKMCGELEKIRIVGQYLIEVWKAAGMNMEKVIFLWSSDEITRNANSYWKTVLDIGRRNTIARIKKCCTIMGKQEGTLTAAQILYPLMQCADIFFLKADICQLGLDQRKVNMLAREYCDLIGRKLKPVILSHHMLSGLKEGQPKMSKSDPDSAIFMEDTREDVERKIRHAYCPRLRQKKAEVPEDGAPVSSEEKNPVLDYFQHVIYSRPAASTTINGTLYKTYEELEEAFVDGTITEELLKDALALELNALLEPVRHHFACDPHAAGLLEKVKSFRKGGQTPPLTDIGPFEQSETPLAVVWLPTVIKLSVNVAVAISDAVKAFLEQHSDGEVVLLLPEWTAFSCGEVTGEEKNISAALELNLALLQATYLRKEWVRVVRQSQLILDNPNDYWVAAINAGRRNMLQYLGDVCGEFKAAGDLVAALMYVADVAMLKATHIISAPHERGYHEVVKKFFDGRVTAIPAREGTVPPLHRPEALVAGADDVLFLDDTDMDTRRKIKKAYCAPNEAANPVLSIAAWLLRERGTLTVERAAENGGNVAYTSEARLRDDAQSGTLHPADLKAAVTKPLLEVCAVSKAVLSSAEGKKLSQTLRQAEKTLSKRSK
# [10] = target: T5, Tyrosyl-tRNA synthetase, putative (Trypanosoma cruzi (strain CL Brener)); assay: Trypanosoma cruzi tyrosyl tRNA synthetase (TcYRS) SOP; type: functional; conditions: 30 µM
# [11] = target: Chromo domain-containing protein 1 (Saccharomyces cerevisiae (strain ATCC 204508 / S288c) (Baker's yeast)) (UniProt P32657); assay: ScCHD-1 Enzyme Inhibition Assay; type: functional; conditions: 30 µM; note: in the data most compounds retested in dose-response had high values
# Chromo domain-containing protein 1 (Saccharomyces cerevisiae (strain ATCC 204508 / S288c) (Baker's yeast)), sequence (P32657 whole entry, the tested form may be a part): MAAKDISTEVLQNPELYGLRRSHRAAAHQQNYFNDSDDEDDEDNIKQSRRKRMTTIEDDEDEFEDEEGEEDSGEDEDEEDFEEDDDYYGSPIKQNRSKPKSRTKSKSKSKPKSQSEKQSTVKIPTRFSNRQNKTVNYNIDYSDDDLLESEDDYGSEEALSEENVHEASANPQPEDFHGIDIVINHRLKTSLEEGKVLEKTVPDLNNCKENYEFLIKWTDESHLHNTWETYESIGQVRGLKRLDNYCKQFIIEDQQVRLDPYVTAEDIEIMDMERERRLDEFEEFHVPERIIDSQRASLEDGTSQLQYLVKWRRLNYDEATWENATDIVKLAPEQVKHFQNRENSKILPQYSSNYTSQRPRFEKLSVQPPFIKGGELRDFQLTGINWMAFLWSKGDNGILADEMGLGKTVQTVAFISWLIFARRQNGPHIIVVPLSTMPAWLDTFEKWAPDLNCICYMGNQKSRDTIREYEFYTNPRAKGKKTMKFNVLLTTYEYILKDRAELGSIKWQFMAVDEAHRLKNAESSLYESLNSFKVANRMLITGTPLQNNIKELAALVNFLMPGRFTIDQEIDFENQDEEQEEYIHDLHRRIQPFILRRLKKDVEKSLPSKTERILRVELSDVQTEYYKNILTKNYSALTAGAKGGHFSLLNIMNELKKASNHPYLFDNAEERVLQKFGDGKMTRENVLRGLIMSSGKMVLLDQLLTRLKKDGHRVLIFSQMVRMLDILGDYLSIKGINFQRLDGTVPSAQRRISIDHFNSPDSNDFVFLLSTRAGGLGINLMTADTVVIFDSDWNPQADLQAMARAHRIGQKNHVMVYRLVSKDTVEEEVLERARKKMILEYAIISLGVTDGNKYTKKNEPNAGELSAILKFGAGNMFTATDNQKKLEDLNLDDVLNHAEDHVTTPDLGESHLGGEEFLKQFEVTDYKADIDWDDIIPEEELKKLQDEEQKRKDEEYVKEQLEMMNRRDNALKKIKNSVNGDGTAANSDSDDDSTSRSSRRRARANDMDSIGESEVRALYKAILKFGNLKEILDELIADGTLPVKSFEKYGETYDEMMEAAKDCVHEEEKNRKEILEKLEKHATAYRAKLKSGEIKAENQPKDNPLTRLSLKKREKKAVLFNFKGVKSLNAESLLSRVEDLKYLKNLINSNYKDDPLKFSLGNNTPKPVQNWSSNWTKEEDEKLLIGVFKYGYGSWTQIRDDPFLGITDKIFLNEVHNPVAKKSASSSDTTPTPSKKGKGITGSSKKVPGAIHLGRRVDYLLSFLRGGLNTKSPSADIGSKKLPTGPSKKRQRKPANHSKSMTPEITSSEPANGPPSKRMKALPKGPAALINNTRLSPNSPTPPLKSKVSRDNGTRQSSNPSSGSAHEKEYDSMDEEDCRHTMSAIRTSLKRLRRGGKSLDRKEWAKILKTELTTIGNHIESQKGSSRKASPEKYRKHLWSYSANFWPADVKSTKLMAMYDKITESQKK
# Protein translocase subunit SecA (Escherichia coli (strain K12)), sequence (P10408 whole entry): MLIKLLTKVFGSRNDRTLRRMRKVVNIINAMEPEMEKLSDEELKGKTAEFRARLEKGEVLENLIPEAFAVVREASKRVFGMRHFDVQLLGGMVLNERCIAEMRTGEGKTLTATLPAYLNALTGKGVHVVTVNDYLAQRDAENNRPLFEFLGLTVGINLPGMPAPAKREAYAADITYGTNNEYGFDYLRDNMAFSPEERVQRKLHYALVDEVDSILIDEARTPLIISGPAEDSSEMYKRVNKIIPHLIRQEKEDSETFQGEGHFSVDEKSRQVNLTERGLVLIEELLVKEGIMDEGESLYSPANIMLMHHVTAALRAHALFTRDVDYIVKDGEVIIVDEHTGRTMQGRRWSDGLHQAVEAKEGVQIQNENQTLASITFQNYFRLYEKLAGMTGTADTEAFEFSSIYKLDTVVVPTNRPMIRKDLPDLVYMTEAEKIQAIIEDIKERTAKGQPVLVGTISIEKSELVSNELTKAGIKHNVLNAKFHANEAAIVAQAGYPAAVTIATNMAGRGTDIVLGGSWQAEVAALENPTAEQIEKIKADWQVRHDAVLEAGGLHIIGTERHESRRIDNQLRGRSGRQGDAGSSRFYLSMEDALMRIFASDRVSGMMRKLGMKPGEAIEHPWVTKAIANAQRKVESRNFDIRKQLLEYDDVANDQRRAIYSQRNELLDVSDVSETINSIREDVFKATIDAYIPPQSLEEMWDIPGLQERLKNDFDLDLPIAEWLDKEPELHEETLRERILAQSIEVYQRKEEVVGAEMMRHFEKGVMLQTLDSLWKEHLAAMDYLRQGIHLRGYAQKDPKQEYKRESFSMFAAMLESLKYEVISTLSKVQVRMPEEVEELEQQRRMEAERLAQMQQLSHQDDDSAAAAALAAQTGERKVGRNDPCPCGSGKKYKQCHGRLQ
SMILES,Percent Effect [1],Percent Effect [2],Percent Effect [3],Percent Effect [4],Percent Effect [5],Percent Effect (Trypanosoma cruzi),Percent Effect [6],Percent Effect [7],Percent Effect (Homo sapiens),Percent Effect [8],Percent Effect [9],Percent Effect [10],Percent Effect [11]
CC(C)N1CCOCC2(CN(Cc3ccccn3)CCO2)C1 (stereo not given),-1.27%,10.4%,5.23%,2.61%,-0.373%,-2.86%,5.81%,3.65%,5.84%,-12.2%,6.35%,3.85%,-3.65%
O=C(Cc1ccc(F)cc1)N1CCN(CC(O)C2CC2)CC1 (stereo not given),-9.94%,5.48%,0.575%,0.569%,-4.1%,-5.09%,-3.64%,6.74%,10.6%,7.07%,3.23%,10%,-5.88%
Cc1nc(C2(NCC(=O)NC(=O)NCc3cccs3)CCCCC2)no1,-4.13%,15.8%,-4.16%,-2.76%,-3.65%,2.82%,-3.55%,-0.479%,7.32%,5.13%,2.13%,15.6%,-4.77%
c1ccc(O[C@H]2CC[C@H]3[C@H]2OCCN3Cc2nccs2)nc1,-1.17%,-5.2%,5.47%,-3.9%,10.1%,7.57%,-41.4%,13.6%,21%,-14.7%,3.23%,8.64%,-5.68%
COC[C@@H]1CCC[C@]12CN(Cc1cccc(C)n1)CCO2,2.73%,4%,3.92%,0.13%,-3.4%,-8.45%,0.528%,15.3%,9.81%,-43.1%,2.12%,2.56%,-8.43%
O[C@@]1(c2ccccn2)CC[C@H]2CN(Cc3cccc(Cl)c3Cl)C[C@H]21,-3.54%,1.35%,-0.73%,14.3%,-0.828%,-3.95%,-1.62%,-0.468%,25.8%,23.9%,2.15%,6.49%,-8.09%
Cc1cc(CN2CC[C@H]3OCC[C@@]3(C(=O)NC(C)C)C2)no1,-1.37%,15.6%,0.364%,0.843%,5.07%,0.888%,4.52%,10.4%,16.3%,-28.2%,5.29%,11.5%,-5.46%
CN(C)C(=O)CN1CCN(C(=O)Cc2csc(-c3ncccn3)n2)CC1,-3.23%,13.2%,-1.92%,-1.28%,12%,-3.19%,1.92%,8.69%,23.7%,30%,5.39%,9.76%,-7.21%
c1ccc(CO[C@H]2CO[C@@]3(CCN(Cc4ccoc4)C3)C2)nc1,-1.82%,14.7%,2.15%,3.34%,5.22%,-1.38%,-7.57%,10.2%,-27.8%,-30.9%,-1.06%,12.8%,-9.15%
CCN1CCC(c2cncc(N(C)C)n2)CC1,-1.04%,13.3%,-2.49%,1.31%,-3.05%,-2.76%,-3.96%,13.5%,6.71%,-7.25%,3.19%,11.5%,-4.48%
CCN1CCC2(COCc3cnc(NCC4CC4)nc32)C1 (stereo not given),1.53%,0%,0.296%,-4.7%,2.85%,5.95%,-2%,3.68%,18.1%,-28.9%,0%,8.64%,-0.871%
Cc1cccc(CN2C[C@@H]3CCCO[C@@H]3[C@H](NS(C)(=O)=O)C2)n1,-4.89%,21.3%,4.75%,-6.76%,-3.19%,5.99%,-50.4%,11.1%,-3.89%,-20.3%,7.29%,25%,-7.06%
COc1cccc(CCNCc2c(C)nn(C)c2N(C)C)c1,-3.25%,10.5%,-2.61%,-2.73%,0.941%,-4.13%,-3.45%,13.4%,-20.1%,28.4%,3.43%,12.2%,-4.73%
CN(C)c1nccc(N2CCO[C@H]3CN(Cc4ccsc4)C[C@H]32)n1,-0.682%,8.22%,-1.5%,2.33%,8.35%,1.59%,-0.399%,19.9%,2.38%,-97.8%,8.33%,13.6%,-5.92%
CCN(Cc1cccnc1)CC1CCCO1 (stereo not given),-3.64%,0%,6.87%,-3.71%,-1.05%,-5.88%,-6.82%,1.77%,3.09%,-16.3%,2.15%,2.5%,-3.4%

# Reference: ChEMBL document CHEMBL3988442, “University of Dundee, Small-Polar-MMV Screening Library” (2021)
